# Laboratory results reported in PubChem BioAssay.
# Active and inactive are the calls of the source. Rule as the data show it: active = fold change permeability below about 0.7 or above about 1.3; inactive = in between.
# Experiment: modulators of brain endothelial barrier permeability, primary screen, cell-based, FITC-avidin fluorescence, HTS (AID 1963498); also: test concentration not given here
# Settings: actives lie on both sides
row,Compound,fold change permeability
1,CCN1CCc2nc(N)oc2CC1,1.1 (inactive)
2,Oc1ccccc1-c1cc(-c2ccccc2F)[nH]n1,1 (inactive)
3,CCCCCCCCCC[Si](C)(C)CCC(=O)NC(Cc1ccc(C)cc1)c1ccccc1 (stereo not given),0.8 (inactive)
4,Nc1ccn([C@@H]2O[C@H](CO)[C@@H](O)[C@@H]2O)c(=O)n1,1 (inactive)
5,O=C(O)CCCCCCCC(=O)O,1.2 (inactive)
6,Oc1ccc2c(c1)CC[C@H](c1ccccc1)[C@@H]2c1ccc(OCCN2CCCC2)cc1,1.3 (active)
7,O=C(Nc1ccc(Oc2ccc(Cl)cn2)c(Cl)c1)c1ccccn1,1.5 (active)
8,COc1ccc(-c2cc3ncc(C)n3c(Nc3ncccc3C(N)=O)n2)cc1OC,1.6 (active)
9,COCCOC(=O)C1=C(C)NC(C)=C(C(=O)OC/C=C/c2ccccc2)C1c1cccc([N+](=O)[O-])c1 (stereo not given),1.2 (inactive)
10,O=c1oc(Cl)c(Cl)c2ccccc12,1.4 (active)
11,NCCSSCCN,0.9 (inactive)
12,COc1cc2c(cc1O)CC[C@@H]1[C@@H]2CC[C@]2(C)[C@@H](O)CC[C@@H]12,1.3 (active)
13,CC1(C)CO[C@@H](CC(=O)O)CN1,1.2 (inactive)
14,C[C@H](NCCc1ccc(O)cc1)[C@H](O)c1ccc(O)cc1,0.7 (active)
15,N[C@H](CCCP(=O)(O)O)C(=O)O,1.3 (active)
16,CC#CCOC(=O)c1c(C)nc2sc3c(c2c1N)CCC(O)C3 (stereo not given),1.9 (active)
17,O=P(O)(O)C(Cl)(Cl)P(=O)(O)O,1.1 (inactive)
18,CN(C)CCCN1c2ccccc2Sc2ccc(Cl)cc21,1.1 (inactive)
19,NC(=O)CC[C@H](N)C(=O)O,0.8 (inactive)
20,CN(C)c1ccc(/C=C2\C(=O)Nc3ccccc32)cc1,1.6 (active)
